# Data published in PubChem BioAssay (NCI).
# Compounds without any hit were thinned out: in the full panel of roughly 83,000, 20% have a hit.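 Method: cells in 96-well plates; compound added at one concentration; 48 h incubation; percent growth measured; values under 10 scored active.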 Calls of active or inactive are those of the source.
# System: DU-145 prostate
# Assay: NCI-60 one-dose screen, 48 h (100 = growth as untreated, 0 = no growth, -100 = all killed)
# Settings: 10 µM unless noted
row,Structure (SMILES),growth
1,COC(=O)CCSC1=C(C)C(=O)c2ccccc2C1=O,111% (inactive)
2,CCc1cc(OC(=O)N2CCC(N3CCCCC3)CC2)ccc1Nc1cc(-c2ccc(-n3cccn3)cc2)[nH]n1,-26.3% (active)
3,O=C(Nc1cc(C(F)(F)F)cc(C(F)(F)F)c1)Nc1ccc2oc(=O)ccc2c1,18.3% (inactive)
4,Cc1ccc2c(n1)C(=O)C(Cl)=C(Nc1ccc(C(=O)OC(C)(C)C)cc1)C2=O,97.9% [9.25 µM] (inactive)
5,Cc1cc(=O)[nH]c(O)c1C#N,108% (inactive)
6,CCN(CC)S(=O)(=O)c1ccc(-c2nc(C(Cl)Cl)nc3cc(C)nn23)cc1,15.9% (inactive)
7,CNC(=O)Nc1ccc(Nc2cc(-c3ccc(-n4cccn4)cc3)[nH]n2)c(C)c1,105% (inactive)

# System: K-562 leukemia
# Assay: as above
# Settings: 10 µM unless noted
row,Structure (SMILES),growth
1,CNc1sc(S(=O)(=O)NC)nc1S(=O)(=O)c1ccc(C)cc1,97.5% (inactive)
2,COc1cccc(N2CCN(C3=C(Cl)C(=O)c4ncccc4C3=O)CC2)c1,7.16% (active)
3,O=C1[C@@H]2Cc3c([nH]c4ccccc34)[C@@H](c3ccc(Cl)cc3)N2C(=O)CN1C1CCN(Cc2ccccc2)CC1,3.54% (active)
4,CC(=O)OCCCCN1C=C/C(=C\C(=O)n2ccc3ccccc32)c2ccccc21,90.6% (inactive)
5,CN1CCN(c2ccc(Nc3nc(NCCNS(=O)(=O)c4ccc5ccccc5c4)c4sccc4n3)cc2)CC1,1.59% (active)
6,CC1=C(C)C(=O)C(Nc2ccc3c(c2)OCCO3)=C(Br)C1=O,4.46% (active)
7,C=C(C)[C@@H]1CC[C@]2(C(=O)NC3CCCCC3)CC[C@]3(C)[C@H](CC[C@@H]4[C@@]5(C)CC[C@H](N)C(C)(C)[C@@H]5CC[C@]43C)[C@@H]12,-34.7% (active)
8,CCOC(=O)c1c(NC(=O)c2ccc(C(F)(F)F)cc2)sc2c3c(ccc12)OCN(C)C3,-28.3% (active)
9,C#CCN(C)CCCOc1ccc(NCc2ccc(/C=C/C(=O)NO)cc2)cc1Cl,15.3% (inactive)
10,COc1cc(/C=N\NC(=O)c2ccc3nc(-c4ccc(Br)cc4)[nH]c3c2)cc(OC)c1OC,22.5% (inactive)
11,C=C1CCc2nc(SCC(=O)O)ccc2N1,98.5% (inactive)
12,CN1CCC[C@]2(C)[C@H]3CC[C@@H]4[C@@H]5[C@H]6OC[C@@]5(CCC6(C)C)CC[C@@]4(C)[C@]3(C)CC[C@H]2C1(C)C,4.84% (active)
13,C=C(C=O)[C@@H]1CC[C@]2(C(=O)O)CC[C@]3(C)C(CC[C@@H]4[C@@](C)(CCC#N)[C@H](C(=C)C=O)CC[C@]43C)[C@@H]12 (some centres not stated),4.17% (active)
14,NCCNC(=O)c1cccc(COc2ccccc2NC(=O)c2cc(Cl)c(Cl)[nH]2)c1,5.92% (active)
15,COc1ccc(C2c3[nH]c4ccc(Cl)cc4c3CCN2c2oc(CO)nc2C#N)cc1 (configuration not stated),19.5% (inactive)
16,CN(C)c1ccc(-c2cc(-c3c[nH]c4ccccc34)nc(N)c2C#N)cc1,17.5% (inactive)
17,COc1ccccc1/C=C1\Oc2ccc(O)c(O)c2C1=O,95.6% (inactive)
18,CCCCCc1ccc(S(=O)(=O)Nc2cc(-c3csc(N)n3)ccc2OC)cc1,83.9% (inactive)
19,O=C(O)c1ccc(-n2c(=O)n(-c3cccc(C(F)(F)F)c3)c(=O)c3cc(-c4ccc(F)cc4F)ccc32)cc1,5.71% (active)
20,Nn1c(=O)n(-c2cccc(C(F)(F)F)c2)c(=O)c2cc(-c3ccc(F)cc3F)ccc21,6.85% (active)

row,Structure (SMILES),growth
1,CCCCN1C(=O)/C(=c2\sc3n(c2=O)C2C(NN=3)N(CC)C(=O)N2CC)c2cc(C)ccc21 (configuration not stated),79.8% (inactive)
2,CC(C)[C@H]1c2[nH]c3ccccc3c2C[C@H]2C(=O)N(CCCCCCC(=O)NO)CC(=O)N12,60.6% (inactive)
3,O=C(N/N=C\c1ccc(F)cc1)c1ccc2nc(-c3ccc(Br)cc3)[nH]c2c1,19.9% (inactive)
4,NC1[C@H]2CN(c3cnc(C(=O)Nc4cc(F)cc5cccnc45)cn3)C[C@@H]12 (some centres not stated),15% (inactive)
5,Cc1ccsc1[C@H]1c2[nH]c3ccccc3c2C[C@H]2C(=O)N(CCCCCCC(=O)NO)CC(=O)N12,58.2% (inactive)
6,CC(=O)N(O)CCCCCNC(=O)CCC(=O)N(O)CCCCCNC(=O)CCC(=O)N(O)CCCCCN(CCCCCCCCCC[P+](c1ccccc1)(c1ccccc1)c1ccccc1)CCCCCCCCCC[P+](c1ccccc1)(c1ccccc1)c1ccccc1,9.98% (active)
7,O=c1nc(Nc2ccc([N+](=O)[O-])cc2O)sc2ccccc12,12.9% (inactive)
8,Cc1cc2nc(C(Cl)Cl)nc(-c3ccc(S(=O)(=O)N(C)C)cc3)n2n1,14.1% (inactive)
9,C/C(CC1(O)C(=O)Nc2ccccc21)=N\O (configuration not stated),99.6% (inactive)
10,C[C@]12CC[C@H]3[C@@H](CC=C4C[C@@H](O)CC[C@@]43C)[C@@H]1CC[C@@H]2[C@](C)(O)CCc1cccnc1,26.4% (inactive)
11,O=C(CSc1nnc(-c2cccs2)n1-c1ccccc1)Nc1ccccc1F,26.6% (inactive)
12,CC(=C(c1ccc(OCCCN(C)C)cc1)c1ccc(OCCCN(C)C)cc1)c1ccc(Cl)cc1,-13.5% (active)
13,O=C(CSc1nc2ccccc2c(=O)n1-c1ccc(Cl)c(Cl)c1)Nc1ccc(S(=O)(=O)Nc2ccc(Cl)nn2)cc1,96.5% (inactive)
14,COC(=O)CCSC1=C(C)C(=O)c2ccccc2C1=O,38.4% (inactive)
15,CCc1cc(OC(=O)N2CCC(N3CCCCC3)CC2)ccc1Nc1cc(-c2ccc(-n3cccn3)cc2)[nH]n1,-17.2% (active)
16,O=C(Nc1cc(C(F)(F)F)cc(C(F)(F)F)c1)Nc1ccc2oc(=O)ccc2c1,13.7% (inactive)
17,Cc1ccc2c(n1)C(=O)C(Cl)=C(Nc1ccc(C(=O)OC(C)(C)C)cc1)C2=O,0.658% [9.25 µM] (active)
18,Cc1cc(=O)[nH]c(O)c1C#N,99.2% (inactive)
19,CCN(CC)S(=O)(=O)c1ccc(-c2nc(C(Cl)Cl)nc3cc(C)nn23)cc1,8.36% (active)
20,CNC(=O)Nc1ccc(Nc2cc(-c3ccc(-n4cccn4)cc3)[nH]n2)c(C)c1,95.5% (inactive)
